# Source: PubChem (SRMLSC)
# MK inhibit – blocks S. pneumoniae mevalonate kinase; purified MK, PK/LDH-coupled NADH absorbance 340 nm; inhibition, % at 10 µM; actives 0.48% (n = 65,000); AID 555;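 active = ranked among the strongest by inhibition in the single 10 µM screen, a fixed top-ranked set picked for dose follow-up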
# NADH enzymes – inhibitors of enzymes used to reach an NAD/NADH endpoint; coupled PK/LDH NADH assays, four targets; IC50, µM (titrated, usually from 10 µM); actives 0.02% (n = 65,000); AID 774;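 active = single-dose screening hits from any of four coupled enzyme assays that gave an IC50 when retested across doses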;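 note: the DPM-DC format reads NADH fluorescence rather than 340 nm absorbance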
# Spn PMK inh – S. pneumoniae PMK inhibition. inhibition, % at 10 µM. actives 0.49% (n = 65,000). AID 539. purified PMK, PK/LDH-coupled NADH absorbance 340 nm;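 active = top-ranked compounds by inhibition in the single 10 µM screen, taking a fixed number of the strongest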
# Spn DPM-DC inh – inhibitors of Streptococcus pneumoniae diphosphomevalonate decarboxylase. purified DPM-DC, PK/LDH coupled NADH fluorescence. calls only at 10 µM. actives 0.49% (n = 65,000);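 active = the 320 compounds with the highest percent inhibition in the single-dose primary screen, excluding strongly autofluorescent ones, cut at about 32% in these data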;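 note: kinetic rate of NADH fluorescence loss reporting ADP formed by the decarboxylase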
# A340 absorber – compounds absorbing at 340 nm; AID 708; fold change at 10 µM; 65,000 tested, under 10 active; compound absorbance at 340 nm, fold over control;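 active = at 10 µM dose, initial 340 nm absorbance at least 2 fold that of control wells; inactive = change under 2 fold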;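 note: initial absorbance extrapolated from kinetic A340 decline of NADH oxidation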
# Autofluor 339 – intrinsic fluorescence of library compounds, ex339/em460 – biochemical, MLSMR library, data from DPM-DC assay, artefact control, profiling panel. compound autofluorescence, ex339/em460 nm, NADH buffer; hits give high values; 1 = no-compound wells, NADH background. fluorescence fold increase at 10 µM. actives 5.5% (n = 65,000). AID 709;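 active = at 10 µM, mean starting fluorescence two-fold or more over control wells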;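 note: signal is the first read of a kinetic run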
# Hits are given with their value; . = inactive; / = no result given; + = active, no number; [ ] = remark or other dose. Hits are enriched below; roughly 6.8% of the tested compounds scored in any of these assays.
SMILES,MK inhibit,NADH enzymes,Spn PMK inh,Spn DPM-DC inh,A340 absorber,Autofluor 339
CCCc1nc2oc3c(NCCOCCO)ncnc3c2c2c1COC(C)(C)C2,.,.,.,/,.,3.6
COc1ccc(C2=NOC3(CC(=O)N(c4ccc(C)cc4)C3=O)C2)c(OC)c1 (configuration not stated),.,.,.,.,.,.
O=c1c(-c2ccc(Br)cc2)coc2c(CN3CCOCC3)c(O)ccc12,.,.,.,/,.,2.97
N#Cc1c(-c2ccco2)cc(C2CC2)nc1N,/,.,.,/,.,2.3
COCc1cc(=O)[nH]c(Nc2nc(C)c3ccc(C)cc3n2)n1,.,.,28.0,.,.,.
CCn1c(SCC(=O)Nc2nc3ccc(C)cc3s2)nc2c(c1=O)SC(C)C2 (configuration not stated),.,.,.,.,.,.
COC(=O)COc1ccc2occ(C(C)=O)c2c1,.,.,.,.,.,.
O=C(O)c1ccc(Cn2cc(Cl)cn2)cc1,.,.,.,.,.,.
CSc1ncc(Cl)c(C(=O)Nc2nnc(SC)s2)n1,.,.,.,+,.,.
Cc1c(=O)n(OCc2c(F)cccc2F)c2ccccc2[n+]1[O-],.,.,.,.,.,.
COc1cccc(C(=O)OCc2ccccc2C#N)c1O,.,.,.,.,.,.
CCCC(C(=O)NC1CCCC1)N(CCCN1CCOCC1)C(=O)c1snc(C(N)=O)c1N (configuration not stated),.,.,.,.,.,2.2
Cc1csc(C(C#N)C(=O)c2cc3ccccc3o2)n1 (configuration not stated),.,.,.,.,.,.
CCCn1c(CCC(=O)O)ccc1-c1ccc(F)cc1,.,.,.,.,.,2
CC(=O)c1cccc(S(=O)(=O)N(CCCO)Cc2cc3ccc(C)cc3[nH]c2=O)c1,.,.,.,.,.,.
CC(=O)Oc1cc2oc(=O)c3c(c2cc1Cl)CCC3,.,.,.,/,.,4.92
CC1OC(Nc2cccc3ccccc23)C(O)C(O)C1O (configuration not stated),.,.,.,/,.,2.15
O=C(Nc1ccc2nc(-c3cccs3)c(-c3cccs3)nc2c1)N1CCOCC1,.,.,.,+,.,2.55
CCN(CC)S(=O)(=O)c1cccc(-c2nnc(SC(C)C#N)n2Cc2ccccc2)c1 (configuration not stated),.,.,.,.,.,.
Cc1cc(C(=O)CSc2nnnn2-c2ccccc2)c(C)n1CC1CCCO1 (configuration not stated),.,.,.,.,.,.
COc1ccc(C2C(=O)N(C3CCCCC3)CC(=O)N2CCc2ccccc2)cc1OC (configuration not stated),.,.,26,.,.,.
N#Cc1nc(-c2cccs2)oc1NCc1ccco1,.,.,.,/,.,2.2
COc1ccc(C2C=C(c3ccc(Br)s3)Nc3ncnn32)cc1OC (configuration not stated),.,.,.,.,.,.
COc1ccc(S(=O)(=O)NCc2ccco2)cc1-c1nnc2c3ccccc3c(C)nn12,.,.,.,.,.,.
O=C1CN(C(=O)CSc2nnnn2-c2ccc(Cl)cc2)c2ccccc2N1,.,.,.,.,.,.
SMILES,MK inhibit,NADH enzymes,Spn PMK inh,Spn DPM-DC inh,A340 absorber,Autofluor 339
O=C(Cc1ccc(Cl)cc1)Nc1ccc2oc(-c3ccncc3)nc2c1,.,.,.,/,.,3.6
Cc1nc2ccccc2c2oc(C(=O)Nc3ccc4c(c3)OCCO4)cc12,.,.,.,/,.,2.1
Cc1ccnc2c(N3C(=O)C4C5C=CC(C5)C4C3=O)cccc12 (configuration not stated),.,.,.,.,.,.
COc1ccc(-c2nnc(Nc3nc4c(OC)cccc4s3)o2)c(OC)c1,.,.,.,+,.,2.3
CCCCn1c2nc3ccccc3nc2c2c(=O)n(C(C)CC)cnc21 (configuration not stated),.,.,.,/,.,2.1
O=C(O)COc1ccc2c(c1)CCCC2,.,.,.,.,.,.
CC1Oc2ccccc2N(CC(=O)NCCc2ccccc2)C1=O (configuration not stated),.,.,.,.,.,.
c1csc(-c2nnsc2-c2nc3ccccc3[nH]2)c1,.,.,.,.,.,.
Cc1coc2cc3oc(=O)c4c(c3cc12)CCC4,.,.,.,+[may fluoresce],.,2.75
N#Cc1nc(COc2ccccc2)oc1NCCCn1ccnc1,.,.,.,.,.,.
Cc1sc2ncnc(Sc3nnnn3-c3ccccc3)c2c1C,.,.,.,.,.,3.37
COc1cc(S(=O)(=O)N2CCCC3(CCCCC3)C2)ccc1-n1cnnn1,.,.,.,.,.,2.8
CCc1cc2c(=O)c(-c3cnn(-c4ccccc4)c3)coc2c(CN2CCOCC2)c1O,.,.,.,.,.,2.88
CCCCN(C(=O)NC(=O)C1=C(N2CCOCC2)/C(=C/c2ccccc2)CC1)S(C)(=O)=O,.,.,.,/,.,2.1
Cc1nc2c(C(=O)O)cnn2c(C)c1Cc1ccccc1F,.,.,.,.,.,.
c1ccc2sc(-c3ccc4c(c3)OCO4)nc2c1,.,.,.,/,.,2.1
Cc1cccc(-c2nc(CS(=O)CC(=O)NC3CCCC3)c(C)o2)c1 (configuration not stated),.,.,.,.,.,.
O=C(CN1C(=O)c2cccc3cccc1c23)N1CCN(c2cccc(Cl)c2)CC1,.,.,.,.,.,2.4
O=C(CSc1nnc(-c2cccnc2)n1-c1ccccc1)Nc1ccccn1,.,.,.,.,.,.
O=C(O)C1CCN(C(=O)COc2ccc3c4c(c(=O)oc3c2)CCC4)CC1,.,.,.,.,.,3.2
CC(C)=CCCC(C)N(C=O)C(C)CCC=C(C)C (configuration not stated),.,.,.,.,.,.
O=C(O)C1C2C=CC3(CN(C/C=C/c4ccccc4)C(=O)C13)O2 (configuration not stated),.,.,.,.,.,.
COc1cccc(C(=O)Nc2ccc(NC(=O)C(C)C)nc2)c1,.,.,.,+,.,.
O=C(Nc1sc2c(c1C(=O)O)CCCC2)c1cccs1,.,.,.,.,.,.
N#Cc1nc(-c2cccs2)oc1N1CCN(c2ccccc2)CC1,.,.,.,/,.,3.7
COc1ccccc1-c1nnc(Nc2nc3c(OC)cccc3s2)o1,.,.,.,.,.,.
O=C(NCc1ccco1)Nc1ccc2nsnc2c1,.,.,.,/,.,2.4
CN(C)C(CNC(=O)CSc1nnc(-c2ccco2)o1)c1ccccc1 (configuration not stated),.,.,.,.,.,.
Cc1ccc2[nH]c3c(NCCN4CCOCC4)ncnc3c2c1,.,.,.,.,.,.
N#Cc1nc(-c2ccco2)oc1N1CCC(C(N)=O)CC1,.,.,.,/,.,3.93
